The source made the active and inactive calls. Unless noted, the rule behind the calls is not given here.
Experiments:
[1] = A549 cell viability effects, profiling panel, calcein-AM fluorescence, 48 h, basal (AID 1162); settings: higher = more signal; note: test concentration not given here
[2] = adipocyte viability effects, profiling panel, cell-based, 3T3-L1 adipocytes, calcein-AM fluorescence, 48 h, basal (AID 1163); settings: 3T3-L1 adipocytes viability, higher = more signal; note: test concentration not given here
[3] = HepG2 cell viability effects, profiling panel, calcein-AM fluorescence, 48 h, basal (AID 1164); settings: higher = more signal; note: test concentration not given here
[4] = MM1S cell viability effects, profiling panel, calcein-AM fluorescence, 48 h, basal (AID 1165); settings: higher = more signal;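 note: viability of MM1S multiple myeloma cells under basal unstimulated conditions; test concentration not given here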
[5] = basal RPMI8226 viability, no added stimulus, profiling panel, cell-based, calcein-AM fluorescence, 48 h, PK04 Diversity Set (AID 1166); settings: RPMI8226 myeloma viability, higher = more signal;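 note: cells grown under basal conditions without added stimulus; test concentration not given here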
[6] = basal HepG2 mitochondrial membrane potential changes, profiling panel, cell-based, JC-1 fluorescence, 24 h, 100 nL compound (AID 1167); settings: higher = more signal; note: test concentration not given here
[7] = basal 3T3-L1 adipocyte mitochondrial potential changes, profiling panel, cell-based, JC-1 fluorescence, 3T3-L1 adipocytes, 24 h, 100 nL compound (AID 1168); settings: JC-1 mitochondrial fluorescence, higher = more signal, called active from +8 up or from −8 down; note: test concentration not given here
[8] = basal RPMI8226 mitochondrial membrane potential changes, profiling panel, cell-based, JC-1 fluorescence, 24 h, 100 nL compound (AID 1169); settings: RPMI8226 myeloma, JC-1 mitochondrial potential fluorescence, higher = more signal; note: test concentration not given here
[9] = basal MM1S mitochondrial membrane potential changes, profiling panel, cell-based, JC-1 fluorescence, 24 h, 100 nL compound (AID 1170); settings: higher = more signal; note: test concentration not given here
[10] = A549 lung cancer cell viability effects, profiling panel, resazurin fluorescence, 24 h, PK04 Diversity Set (AID 1171); settings: higher = more signal, called active from +8 up or from −8 down; note: test concentration not given here
[11] = HepG2 liver cancer cell viability effects, profiling panel, resazurin fluorescence, 24 h, PK04 Diversity Set (AID 1172); settings: higher = more signal; note: test concentration not given here
[12] = basal S. cerevisiae growth modulation, no modifier, primary screen, OD600, strain BY4716, 24 h, basal condition (AID 1173); settings: OD600, 24 h, higher = more signal, called active from +8 up or from −8 down
[13] = MM1S myeloma cell viability, profiling panel, resazurin fluorescence, basal, 24 h, PK04 Diversity Set (AID 1174); settings: higher = more signal, called active from +8 up or from −8 down;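 note: MM1S multiple myeloma cell line; test concentration not given here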
[14] = molecular target: Dihydroorotate dehydrogenase (quinone), mitochondrial (Plasmodium falciparum (isolate 3D7)) (UniProt Q08210); experiment: PfDHODH enzyme inhibitors, primary screen, biochemical, C-terminal His tag, absorbance 600 nm (AID 1175); settings: DCIP absorbance 600 nm, higher = more signal, called active from +8 up or from −8 down;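 note: recombinant parasite enzyme with a five histidine tag at its C terminus; test concentration not given here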
[15] = P. aeruginosa biofilm formation inhibitors, primary screen, strain PAO1, LB-PBS medium, absorbance 600 nm (AID 1176); note: test concentration not given here; settings: P. aeruginosa PAO1 growth/biofilm, A600, 12 h; higher = more signal
[16] = S. cerevisiae RM11-1a growth modifiers, primary screen, strain RM11-1a, OD600, basal, 24 h (AID 1177); settings: OD600, 24 h, higher = more signal, called active from +8 up or from −8 down;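 note: cultures grown under basal conditions with no added stressor; test concentration not given here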
[17] = E. coli acrAB mutant growth effects, primary screen, E. coli filamentation inducers, strain DRC39, OD650, 24 h (AID 1178); settings: higher = more signal, called active from +8 up or from −8 down;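 note: growth measured as culture turbidity by optical density at 650 nm; test concentration not given here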
[18] = E. coli acrAB mutant growth effects, primary screen, E. coli filamentation inducers, strain DRC39, OD650, 48 h (AID 1179);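 note: screen aims at cell division blockers that make cells filament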; settings: E. coli DRC39 delta-acrAB growth, higher = more signal, called active from +8 up or from −8 down
[19] = RPMI8226 myeloma cell viability, profiling panel, resazurin fluorescence, basal, 24 h, PK04 Diversity Set (AID 1180); settings: higher = more signal;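 note: RPMI8826 multiple myeloma cell line at 5000 cells per well; test concentration not given here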
[20] = molecular target: E3 ubiquitin-protein ligase XIAP (Homo sapiens) (UniProt P98170); experiment: XIAP binders, primary screen, biophysical, small-molecule microarray, fluorescence 635 nm (AID 1181); settings: small-molecule microarray binding, higher = more signal;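 note: score merges 667 nm emission and signal to noise over triplicate slides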
E3 ubiquitin-protein ligase XIAP (Homo sapiens), sequence (P98170 whole entry, looked up): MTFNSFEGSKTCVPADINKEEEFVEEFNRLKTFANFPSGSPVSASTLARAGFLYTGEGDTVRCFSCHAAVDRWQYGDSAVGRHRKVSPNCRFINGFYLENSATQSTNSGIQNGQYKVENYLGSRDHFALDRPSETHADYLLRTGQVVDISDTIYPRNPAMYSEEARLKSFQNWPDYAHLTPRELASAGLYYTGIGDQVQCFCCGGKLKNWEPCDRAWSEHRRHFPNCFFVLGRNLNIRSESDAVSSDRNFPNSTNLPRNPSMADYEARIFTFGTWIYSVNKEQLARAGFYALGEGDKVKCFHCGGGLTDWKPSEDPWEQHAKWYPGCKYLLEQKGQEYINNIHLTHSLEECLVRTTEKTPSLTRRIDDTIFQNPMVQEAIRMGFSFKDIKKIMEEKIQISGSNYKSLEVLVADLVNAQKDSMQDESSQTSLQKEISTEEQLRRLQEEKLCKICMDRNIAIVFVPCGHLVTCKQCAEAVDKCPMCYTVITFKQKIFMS

Dihydroorotate dehydrogenase (quinone), mitochondrial (Plasmodium falciparum (isolate 3D7)), sequence (Q08210 whole entry, looked up): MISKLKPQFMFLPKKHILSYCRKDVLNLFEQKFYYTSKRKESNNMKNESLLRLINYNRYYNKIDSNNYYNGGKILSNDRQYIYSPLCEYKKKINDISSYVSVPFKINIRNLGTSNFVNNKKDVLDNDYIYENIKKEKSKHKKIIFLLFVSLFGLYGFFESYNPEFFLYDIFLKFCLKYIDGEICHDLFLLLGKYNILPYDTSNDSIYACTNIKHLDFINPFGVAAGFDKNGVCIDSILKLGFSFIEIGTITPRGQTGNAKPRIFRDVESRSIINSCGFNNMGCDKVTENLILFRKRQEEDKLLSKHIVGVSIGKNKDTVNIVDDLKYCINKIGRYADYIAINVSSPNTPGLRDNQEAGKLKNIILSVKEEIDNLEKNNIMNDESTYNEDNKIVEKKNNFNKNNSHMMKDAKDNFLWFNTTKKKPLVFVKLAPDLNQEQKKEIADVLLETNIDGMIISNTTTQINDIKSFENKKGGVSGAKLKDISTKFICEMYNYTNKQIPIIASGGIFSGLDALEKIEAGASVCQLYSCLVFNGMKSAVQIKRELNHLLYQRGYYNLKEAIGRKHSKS

Structure (SMILES) | z-score [1] | z-score [2] | z-score [3] | z-score [4] | z-score [5] | z-score [6] | z-score [7] | z-score [8] | z-score [9] | z-score [10] | z-score [11] | z-score [12] | z-score [13] | composite z-score [14] | z-score [15] | z-score [16] | z-score [17] | z-score [18] | z-score [19] | composite z-score [20]
C=CC[C@H](OC(=O)Nc1ccc(SC)cc1)c1ccc(OCCO)cc1 | -0.542 | -0.228 | -0.91 | -0.75 | 0.329 | -1.68 | -0.313 (inactive) | -0.309 | -0.227 | 0.631 (inactive) | 0.826 | -3.71 (inactive) | 0.819 (inactive) | -1.51 (inactive) | 0.119 (inactive) | 1.07 (inactive) | -0.0217 (inactive) | -0.254 (inactive) | 0.194 | 0.0264
O=C1C2C=CC(C(O)c3cccc(O)c3)N(Nc3ccccc3)C2C(=O)N1c1ccccc1 (stereo not given) | -0.671 | -0.096 | -1.22 | -0.109 | -0.444 | -2.04 | 0.166 (inactive) | -0.0193 | -1.37 | -0.224 (inactive) | -0.491 | -0.774 (inactive) | -1.05 (inactive) | -0.791 (inactive) | 0.67 (inactive) | 0.196 (inactive) | -0.0671 (inactive) | 0.0995 (inactive) | -0.985 | -0.0806
COc1ccc([Si](C)(C)[C@H]2[C@H](CC(=O)N3Cc4ccccc4C[C@H]3CO)O[C@@]3(C(=O)N(Cc4ccc(N5C(=O)c6cccc7cccc5c67)cc4)c4ccccc43)[C@@H]2C)cc1 | -0.0678 | 0.314 | 0.898 | -0.769 | -0.874 | 2.5 | -0.178 (inactive) | -1.22 | -0.862 | 0.0918 (inactive) | 0.716 | 0.21 (inactive) | -2 (inactive) | -0.934 (inactive) | 1.13 (inactive) | 1.77 (inactive) | 0.929 (inactive) | 0.472 (inactive) | -0.737 | -0.063
NC(=O)N1C(=O)C2C(C1=O)C1C=C(CCCO)C2C(C2CC2)N1Cc1cccc(OC(F)(F)F)c1 (stereo not given) | -0.307 | 0.0635 | 0.801 | -2.82 | 0.0097 | -0.348 | 0.418 (inactive) | 0.191 | 0.645 | -0.334 (inactive) | -0.807 | -1.33 (inactive) | -0.217 (inactive) | -1.26 (inactive) | -0.0585 (inactive) | -0.0011 (inactive) | -0.149 (inactive) | -0.508 (inactive) | -0.762 | 0.312
CC(=O)n1cc(C(O)C2C=CC3C(=O)N(c4ccccc4)C(=O)C3N2Nc2ccc(C(C)C)cc2)c2ccccc21 (stereo not given) | -0.545 | -0.745 | -1.08 | -0.829 | -1.33 | -0.975 | -1.16 (inactive) | -0.886 | 0.299 | 0.169 (inactive) | -1.41 | -2.33 (inactive) | -1.12 (inactive) | 0.708 (inactive) | 1.44 (inactive) | 1.36 (inactive) | -0.0648 (inactive) | -0.0683 (inactive) | -1.06 | 0.0072
O=C1O[C@H](c2ccccc2)[C@H](c2ccccc2)N2[C@H]1[C@@H](C(=O)N1CCCCCCC1)[C@]1(C(=O)Nc3ccc(C#CC4(O)CCCCCC4)cc31)[C@H]2c1ccc(O)cc1 | 0.792 | -0.597 | 1.68 | -0.845 | -1.59 | -0.806 | 0.212 (inactive) | -0.613 | -0.515 | 0.0109 (inactive) | 0.114 | -0.101 (inactive) | -0.5 (inactive) | 0.0579 (inactive) | 0.875 (inactive) | 0.74 (inactive) | 0.799 (inactive) | 0.163 (inactive) | 0.295 | 0.322
C=C(COC)C(=O)CC[C@H](OC(=O)c1cccnc1)c1ccc(CO)o1 | -0.15 | -0.266 | -0.53 | -0.401 | -0.535 | -0.981 | -0.492 (inactive) | 0.541 | -0.267 | -0.452 (inactive) | -0.655 | -1.29 (inactive) | -0.317 (inactive) | -3.37 (inactive) | 0.142 (inactive) | -0.663 (inactive) | -0.659 (inactive) | -0.649 (inactive) | -0.732 | 0.0565
CN1C(=O)C2C(C1=O)C1C=C(CCCO)C2C(C2CC2)N1Cc1cc2c(cc1Br)OCO2 (stereo not given) | -0.487 | 0.337 | -0.717 | -0.172 | -0.909 | 0.435 | -0.527 (inactive) | 0.87 | 0.859 | -0.477 (inactive) | -0.622 | -0.975 (inactive) | -1 (inactive) | -0.341 (inactive) | 0.0721 (inactive) | 0.0644 (inactive) | -0.344 (inactive) | -0.291 (inactive) | -0.543 | -0.113
NC(=O)[C@@H]1[C@H]2C(=O)O[C@H](c3ccccc3)[C@H](c3ccccc3)N2[C@H](c2ccc(OCCO)cc2)[C@@]12C(=O)Nc1ccc(C#CCCO)cc12 | -0.0173 | -0.387 | 1.17 | -0.929 | 0.698 | -0.704 | -0.391 (inactive) | -0.323 | -0.939 | -0.65 (inactive) | -0.632 | -0.349 (inactive) | -0.729 (inactive) | -1.26 (inactive) | 1.42 (inactive) | 1.27 (inactive) | 0.544 (inactive) | 0.721 (inactive) | -0.83 | 0.216
CN(C)CCCNC(=O)[C@@H]1c2ccccc2C(=O)N(C2CCCCC2)[C@H]1c1ccc(CO)cc1 | 0.634 | -0.318 | 0.821 | -0.592 | -0.514 | 2.43 | 0.626 (inactive) | 0.363 | -0.243 | 0.887 (inactive) | 0.848 | -0.737 (inactive) | 0.749 (inactive) | -0.151 (inactive) | 0.0714 (inactive) | 0.409 (inactive) | -0.101 (inactive) | 0.515 (inactive) | 0.988 | -0.157
CN(C)C(=O)[C@@]1(Cc2ccccc2N=[N+]=[N-])N=C(c2ccc(OCCCO)cc2)O[C@H]1c1ccccc1 | -1.85 | 0.574 | -0.954 | -2.99 | -3.67 | 0.517 | 0.0738 (inactive) | -1.25 | -1.67 | -2.2 (inactive) | 0.329 | -1.23 (inactive) | -3.18 (inactive) | 0.346 (inactive) | 0.274 (inactive) | 0.751 (inactive) | -0.105 (inactive) | -1.1 (inactive) | -3.04 | 0.102
CCCNC(=O)[C@@]1(C)c2ccccc2C(=O)N(Cc2ccccc2)[C@H]1c1ccc(CO)cc1 | -0.0623 | 0.47 | 1.03 | -0.542 | 0.485 | 4.13 | -0.0853 (inactive) | -0.415 | 1.14 | 1.47 (inactive) | -0.0367 | -0.312 (inactive) | 0.435 (inactive) | -0.0373 (inactive) | -0.0065 (inactive) | -0.637 (inactive) | 0.503 (inactive) | -0.105 (inactive) | 1.67 | -0.0701
COc1ccc([Si](C)(C)[C@@H]2[C@@H](CCn3cc([C@H](O)c4ccccc4)nn3)O[C@]3(C(=O)N(Cc4cccc(N5C(=O)c6cccc7cccc5c67)c4)c4ccccc43)[C@H]2C)cc1 | -0.381 | 0.0092 | 0.3 | -0.189 | -2.11 | 1.07 | -0.265 (inactive) | -0.681 | -0.193 | -1.26 (inactive) | -0.167 | 1.33 (inactive) | -2.01 (inactive) | 0.736 (inactive) | 0.106 (inactive) | 2.11 (inactive) | -0.494 (inactive) | -0.787 (inactive) | -1.19 | -0.217
CCOC(=O)C1=CCC(c2ccco2)N(S(=O)(=O)c2ccc(C)cc2)C1 (stereo not given) | -0.373 | 0.279 | 0.34 | -2.93 | -1.64 | -0.843 | -1.32 (inactive) | 0.733 | -2.11 | 0.326 (inactive) | 1.18 | -4.03 (inactive) | 0.123 (inactive) | -2.2 (inactive) | -0.253 (inactive) | -0.749 (inactive) | 0.234 (inactive) | 1.34 (inactive) | 0.769 | 0.424
C=C(C(=O)CC[C@H](OC(=O)c1ccccc1-c1ccccc1C(=O)O)c1ccccc1OCCO)C(C)C | 0.301 | 1.72 | 0.255 | -3.44 | -2.35 | -0.266 | 0.585 (inactive) | -0.636 | 0.63 | 0.109 (inactive) | 0.0659 | -1.04 (inactive) | 0.181 (inactive) | -0.169 (inactive) | 0.108 (inactive) | -0.0722 (inactive) | 0.88 (inactive) | 0.32 (inactive) | -0.268 | 0.194
O=C(O)[C@@H]1C[C@@H]2C(=O)N3CCC[C@H]3C(=O)N2[C@@H]1c1cccc(OCCO)c1 | 0.0951 | 0.717 | -0.439 | -0.456 | -0.159 | 0.591 | 0.283 (inactive) | 0.817 | 0.718 | -0.0326 (inactive) | -0.188 | -1.28 (inactive) | -0.447 (inactive) | -0.899 (inactive) | 0.547 (inactive) | 0.0761 (inactive) | -0.185 (inactive) | -0.685 (inactive) | -0.0605 | 0.338
